Results reported in PubChem BioAssay AID1159580 (chemical genetic matrix, 2015).
Out of some 5,500 compounds screened, about 2,000 (36%) were called active. Roughly 18% stayed inconclusive and do not appear here. No stated cut-off is given here; in the data, active means normalized growth mostly below about 0.91 (no sharp cut-off); inconclusive means no clear call, values can overlap the other calls; inactive means mostly above about 0.92. The list shows a part of the results.

Experiment: chemical genetic growth profiling, strain panel (AID 1159580);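 further: tested at 20 µM; growth read once vehicle control cultures reached saturation at 30 °C; 1 = growth at the plate median or of vehicle wells; lower values mean less growth of the strain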
Details: growth OD
[1] = S. cerevisiae deletion strains, locus YDL101C, strain DUN1, hits give low values
[2] = S. cerevisiae deletion strains, locus YHR030C, strain SLT2, hits give low values

Measured: normalized growth

COC(=O)c1ccc(Cl)cc1N(Cc1ccccc1)S(C)(=O)=O
inactive: S. cerevisiae deletion strains, locus YAL013W, strain DEP1, hits give low values 1.01 | S. cerevisiae deletion strains, locus YBR229C, strain ROT2, hits give low values 1.02 | [1] 0.998 | S. cerevisiae deletion strains, locus YDL134C, strain PPH21, hits give low values 1 | S. cerevisiae deletion strains, locus YDR150W, strain NUM1, hits give low values 0.934 | S. cerevisiae deletion strains, locus YEL061C, strain CIN8, hits give low values 1 | S. cerevisiae deletion strains, locus YGR078C, strain PAC10, hits give low values 0.992 | S. cerevisiae deletion strains, locus YGR229C, strain SMI1, hits give low values 0.999 | [2] 1.11 | S. cerevisiae deletion strains, locus YHR087W, strain rtc3, hits give low values 1 | S. cerevisiae deletion strains, locus YJL187C, strain SWE1, hits give low values 1 | S. cerevisiae deletion strains, locus YJR075W, strain HOC1, hits give low values 0.968 | S. cerevisiae deletion strains, locus YLR039C, strain RIC1, hits give low values 1.03 | S. cerevisiae deletion strains, locus YLR058C, strain SHM2 (second series), hits give low values 1.01 | S. cerevisiae deletion strains, locus YLR085C, strain ARP6, hits give low values 1.05 | S. cerevisiae deletion strains, locus YLR262C, strain YPT6, hits give low values 1 | S. cerevisiae deletion strains, locus YML094W, strain GIM5, hits give low values 1.02 | S. cerevisiae deletion strains, locus YMR219W, strain ESC1, hits give low values 1 | S. cerevisiae deletion strains, locus YMR263W, strain SAP30, hits give low values 0.929 | S. cerevisiae deletion strains, locus YNL128W, strain TEP1, hits give low values 1.02 | S. cerevisiae deletion strains, locus YNL153C, strain GIM3, hits give low values 1 | S. cerevisiae deletion strains, locus YNL298W, strain CLA4 (second series), hits give low values 1.04 | S. cerevisiae deletion strains, locus YNL322C, strain KRE1, hits give low values 0.985 | S. cerevisiae deletion strains, locus YNR030W, strain Alg12, hits give low values 1.02 | S. cerevisiae deletion strains, locus YOL006C, strain TOP1, hits give low values 1.14 | S. cerevisiae deletion strains, locus YPL055C, strain LGE1, hits give low values 0.923 | S. cerevisiae deletion strains, locus YPL241C, strain CIN2, hits give low values 1.03 | S. cerevisiae deletion strains, locus YPR135W, strain CTF4, hits give low values 1.17 | S. cerevisiae strains, strain wild type, hits give low values 1.03

CN(C(=O)N(C)c1ccc(Cl)cc1C(=O)c1ccccc1Cl)c1ccc(Cl)cc1C(=O)c1ccccc1Cl
active: S. cerevisiae deletion strains, locus YAR019C, strain CDC15, hits give low values 0.84 | S. cerevisiae deletion strains, locus YBL105C, strain PKC1, hits give low values 0.85 | S. cerevisiae deletion strains, locus YBR135W, strain CKS1, hits give low values 0.85 | S. cerevisiae deletion strains, locus YBR136W, strain MEC1, hits give low values 0.832 | S. cerevisiae deletion strains, locus YBR160W, strain CDC28, hits give low values 0.853 | S. cerevisiae deletion strains, locus YDL017W, strain CDC7, hits give low values 0.851 | S. cerevisiae deletion strains, locus YDL028C, strain MPS1, hits give low values 0.835 | [1] 0.847 | S. cerevisiae deletion strains, locus YDL108W, strain KIN28, hits give low values 0.831 | S. cerevisiae deletion strains, locus YDL132W, strain cdc53, hits give low values 0.853 | S. cerevisiae deletion strains, locus YDL214C, strain PRR2, hits give low values 0.471 | S. cerevisiae deletion strains, locus YDR052C, strain DBF4, hits give low values 0.855 | S. cerevisiae deletion strains, locus YDR054C, strain cdc34, hits give low values 0.805 | S. cerevisiae deletion strains, locus YDR226W, strain ADK1, hits give low values 0.86 | S. cerevisiae deletion strains, locus YDR477W, strain SNF1, hits give low values 0.467 | S. cerevisiae deletion strains, locus YER123W, strain YCK3, hits give low values 0.388 | S. cerevisiae deletion strains, locus YER133W, strain GLC7, hits give low values 0.447 | S. cerevisiae deletion strains, locus YFL009W, strain cdc4, hits give low values 0.848 | S. cerevisiae deletion strains, locus YFL029C, strain CAK1, hits give low values 0.828 | S. cerevisiae deletion strains, locus YFR003C, strain YPI1, hits give low values 0.85 | S. cerevisiae deletion strains, locus YFR019W, strain FAB1, hits give low values 0.577 | S. cerevisiae deletion strains, locus YFR028C, strain CDC14, hits give low values 0.841 | S. cerevisiae deletion strains, locus YGR040W, strain KSS1, hits give low values 0.462 | S. cerevisiae deletion strains, locus YGR052W, strain FMP48, hits give low values 0.46 | S. cerevisiae deletion strains, locus YGR092W, strain DBF2, hits give low values 0.242 | [2] 0.49 | S. cerevisiae deletion strains, locus YHR079C, strain IRE1, hits give low values 0.463 | S. cerevisiae deletion strains, locus YHR082C, strain KSP1, hits give low values 0.492 | S. cerevisiae deletion strains, locus YIL147C, strain SLN1, hits give low values 0.826 | S. cerevisiae deletion strains, locus YJL095W, strain BCK1, hits give low values 0.417 | S. cerevisiae deletion strains, locus YJL157C, strain FAR1, hits give low values 0.51 | S. cerevisiae deletion strains, locus YJR016C, strain ILV3, hits give low values 0.883 | S. cerevisiae deletion strains, locus YJR066W, strain TOR1 (second series), hits give low values 0.518 | S. cerevisiae deletion strains, locus YJR066W, strain TOR1, hits give low values 0.381 | S. cerevisiae deletion strains, locus YKL048C, strain ELM1, hits give low values 0.605 | S. cerevisiae deletion strains, locus YKL067W, strain YNK1, hits give low values 0.525 | S. cerevisiae deletion strains, locus YKL101W, strain HSL1, hits give low values 0.524 | S. cerevisiae deletion strains, locus YKL193C, strain SDS22, hits give low values 0.832 | S. cerevisiae deletion strains, locus YKL203C, strain TOR2, hits give low values 0.457 | S. cerevisiae deletion strains, locus YLR113W, strain HOG1, hits give low values 0.447 | S. cerevisiae deletion strains, locus YLR133W, strain CKI1, hits give low values 0.582 | S. cerevisiae deletion strains, locus YLR403W, strain SFP1, hits give low values 0.592 | S. cerevisiae deletion strains, locus YML070W, strain DAK1, hits give low values 0.446 | S. cerevisiae deletion strains, locus YMR001C, strain CDC5, hits give low values 0.838 | S. cerevisiae deletion strains, locus YMR205C, strain PFK2 (second series), hits give low values 0.549 | S. cerevisiae deletion strains, locus YMR277W, strain FCP1, hits give low values 0.825 | S. cerevisiae deletion strains, locus YNL006W, strain LST8, hits give low values 0.855 | S. cerevisiae deletion strains, locus YNL020C, strain ARK1, hits give low values 0.527 | S. cerevisiae deletion strains, locus YNL161W, strain CBK1, hits give low values 0.852 | S. cerevisiae deletion strains, locus YNL183C, strain NPR1, hits give low values 0.412 | S. cerevisiae deletion strains, locus YNL207W, strain RIO2, hits give low values 0.825 | S. cerevisiae deletion strains, locus YNL222W, strain SSU72, hits give low values 0.846 | S. cerevisiae deletion strains, locus YNL307C, strain MCK1 (second series), hits give low values 0.412 | S. cerevisiae deletion strains, locus YOL078W, strain AVO1, hits give low values 0.845 | S. cerevisiae deletion strains, locus YOL136C, strain PFK27, hits give low values 0.51 | S. cerevisiae deletion strains, locus YOR061W, strain CKA2, hits give low values 0.477 | S. cerevisiae deletion strains, locus YOR119C, strain RIO1, hits give low values 0.483 | S. cerevisiae deletion strains, locus YOR231W, strain MKK1, hits give low values 0.455 | S. cerevisiae deletion strains, locus YOR329C, strain SCD5, hits give low values 0.846 | S. cerevisiae deletion strains, locus YPL031C, strain PHO85, hits give low values 0.441 | S. cerevisiae deletion strains, locus YPL153C, strain RAD53, hits give low values 0.369 | S. cerevisiae deletion strains, locus YPL204W, strain HRR25, hits give low values 0.487 | S. cerevisiae deletion strains, locus YPL209C, strain IPL1, hits give low values 0.855 | S. cerevisiae deletion strains, locus YPL256C, strain CLN2, hits give low values 0.508 | S. cerevisiae deletion strains, locus YPR025C, strain CCL1, hits give low values 0.856 | S. cerevisiae deletion strains, locus YPR106W, strain ISR1, hits give low values 0.868 | S. cerevisiae deletion strains, strain NNK1, hits give low values 0.855 | S. cerevisiae deletion strains, strain TSCII, hits give low values 0.818
inactive: S. cerevisiae deletion strains, locus YHR205W, strain SCH9, hits give low values 0.716 | S. cerevisiae deletion strains, locus YJL128C, strain PBS2, hits give low values 0.867 | S. cerevisiae deletion strains, locus YPR111W, strain DBF20, hits give low values 0.874
